Measured values as given in PMC4336329 (PLoS ONE, 2015).
Out of some 310,000 compounds screened, about 14,000 (4.5%) showed an effect of 50% or more. The effect is printed as a negative number. The list comes from a sample in which strong results are over-represented; it also holds similar structures and randomly drawn compounds.

These compounds were tested against human ether-à-go-go-related gene (hERG) potassium channel (human, UniProt Q12809) (assay: primary screen, population patch clamp on CHO cells stably expressing hERG; higher = less effect of the substance).
Sequence of human ether-à-go-go-related gene (hERG) potassium channel (Q12809 whole entry, looked up): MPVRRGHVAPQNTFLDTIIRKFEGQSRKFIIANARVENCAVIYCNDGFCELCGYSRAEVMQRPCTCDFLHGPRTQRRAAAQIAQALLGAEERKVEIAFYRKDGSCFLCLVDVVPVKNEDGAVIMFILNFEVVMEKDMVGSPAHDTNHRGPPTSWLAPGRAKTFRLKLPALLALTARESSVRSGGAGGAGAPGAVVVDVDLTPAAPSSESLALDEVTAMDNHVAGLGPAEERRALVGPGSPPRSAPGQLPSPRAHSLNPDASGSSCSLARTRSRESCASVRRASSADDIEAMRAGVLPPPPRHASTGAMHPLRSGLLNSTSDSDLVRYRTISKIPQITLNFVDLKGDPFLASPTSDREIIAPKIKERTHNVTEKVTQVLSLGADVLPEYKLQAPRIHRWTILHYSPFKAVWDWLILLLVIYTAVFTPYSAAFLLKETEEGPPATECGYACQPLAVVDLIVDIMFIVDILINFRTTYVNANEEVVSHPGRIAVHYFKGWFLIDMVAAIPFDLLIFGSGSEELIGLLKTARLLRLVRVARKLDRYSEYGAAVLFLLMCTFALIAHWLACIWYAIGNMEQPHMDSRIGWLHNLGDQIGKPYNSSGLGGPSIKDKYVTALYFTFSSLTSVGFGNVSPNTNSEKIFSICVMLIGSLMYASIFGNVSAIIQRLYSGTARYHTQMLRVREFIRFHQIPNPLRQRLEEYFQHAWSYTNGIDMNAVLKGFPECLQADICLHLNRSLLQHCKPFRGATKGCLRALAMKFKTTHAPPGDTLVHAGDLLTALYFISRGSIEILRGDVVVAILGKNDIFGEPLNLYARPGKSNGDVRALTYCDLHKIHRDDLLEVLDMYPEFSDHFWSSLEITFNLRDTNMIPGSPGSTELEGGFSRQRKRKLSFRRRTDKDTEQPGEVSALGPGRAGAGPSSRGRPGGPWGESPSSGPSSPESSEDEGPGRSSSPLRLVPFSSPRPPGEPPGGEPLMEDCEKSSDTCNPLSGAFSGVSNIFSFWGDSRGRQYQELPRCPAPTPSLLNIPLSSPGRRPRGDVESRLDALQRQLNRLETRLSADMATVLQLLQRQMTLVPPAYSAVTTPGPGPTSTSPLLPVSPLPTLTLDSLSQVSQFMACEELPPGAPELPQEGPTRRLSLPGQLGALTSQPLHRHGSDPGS
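Further: peak tail current of the secondary pulse compared with the same well before compound.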

| Compound | hERG current change (%, negative = inhibition) at 10uM |
| --- | --- |
| CC(C(=O)OCC(=O)c1ccc([N+](=O)[O-])cc1)N1C(=O)C2C3CCC(C3)C2C1=O (centres unmarked) | -54% |
| COc1ccc(/C=N\NC(=O)c2ccccc2F)cc1COc1ccc(F)cc1 | 27.1% |
| N#Cc1c(N)nc2c(c1-c1ccncc1)CCCCC2 | -12.3% |
| COC(=O)C1C(=O)C2=C(CC1C)NC(=O)CC2c1ccc(F)cc1 (centres unmarked) | 18.6% |
| CCN(c1ccccc1)S(=O)(=O)c1cc2c(cc1C)n(C)c(=O)c(=O)n2C | -32% |
| CCOC(=O)C(NC(=O)Nc1ccc(C(N)=O)cc1)(c1ccccc1)C(F)(F)F (centres unmarked) | -14.6% |
| C=CCN(CC=C)C(=O)C(=O)c1cc(C)n(-c2ccc([N+](=O)[O-])cc2)c1C | -63.4% |
| CC(C)CN1CCN(Cc2cccc3nccnc23)CC1CCO (centres unmarked) | -8.4% |
| CC12CCC(=O)N1C(C(=O)N1CCN(S(=O)(=O)c3ccccc3F)CC1)CS2 (centres unmarked) | -30.1% |
| Fc1ccc(C2c3[nH]c4ccccc4c3CCN2Cc2ccoc2)cc1 (centres unmarked) | -26.8% |
| CCOC(=O)N1CCN(C(=O)/C(=C/c2cccs2)NC(=O)c2cccs2)CC1 | -45.7% |
| CN(C)S(=O)(=O)c1ccc(NC(=O)CN2CCC(Cc3ccccc3)CC2)cc1 | -32.8% |
| COc1ccc(C)cc1NC(=O)NC1CCN(Cc2ccccc2)CC1 | -31.4% |
| CCOC(=O)N1CCC(NS(=O)(=O)c2ccc3c(c2)CCN3C(C)=O)CC1 | -0.517% |
| O=S(=O)(Nc1nc2c(s1)CCCC2)c1ccc(F)cc1 | -21.1% |
| CC1CCN(S(=O)(=O)c2ccc(NC(=O)CN3CCCCCC3)cc2)CC1 | -31.2% |
| O=C(NC1CCS(=O)(=O)C1)c1ccc2c(c1)OCO2 (centres unmarked) | 13% |
| O=C(CCn1c(=O)c2cccn2c2cccnc21)N1CCN(c2cccc(Cl)c2)CC1 | -58.8% |
| CCn1c(COc2ccc(Cl)cc2)nnc1SCC(=O)Nc1ccc2c(c1)OCO2 | 3.98% |
| CN(Cc1ccc(N(C)C)cc1)C(=O)c1cc2ccccc2o1 | -18.5% |
| COc1ccc(NC(=O)NCCN2CCN(c3cc(OC)ccc3OC)CC2)cc1 | -2.75% |
| CCOc1cc(/C=N/NC(=O)CN2CCCCC2)ccc1O | -5.51% |

| Compound | hERG current change (%, negative = inhibition) at 10uM |
| --- | --- |
| O=C1CCCN1CCCNC(=S)Nc1ccc(Br)cc1Cl | -2.97% |
| Cc1ccc(Nc2nc(N)nc(CN3CCN(Cc4ccc5c(c4)OCO5)CC3)n2)c(C)c1 | -76.9% |
| CC(NC(=O)C(=O)N1CCCCC1)C(c1cccs1)N1CCN(c2ccccc2F)CC1 (centres unmarked) | 1.73% |
| CC(=O)Nc1ccc(S(=O)(=O)NCC2CCC(C(=O)N3CC(C)CC(C)C3)CC2)cc1 (centres unmarked) | 5.39% |
| NS(=O)(=O)c1ccc(NC(=O)COC(=O)CCC2CCCCC2)cc1 | -5.65% |
| COc1ccc(CC(=O)Nc2sc3c(c2C#N)CC(C)(C)NC3(C)C)cc1OC | -3.63% |
| COc1cc(CNCCNC(=O)c2nonc2N)ccc1OCc1ccc(Cl)nc1.Cl | -56.4% |
| NC(=O)C1CCN(C(=O)CN(C2CCCCC2)S(=O)(=O)c2ccc(F)cc2)CC1 | -13.4% |
| CCCCCC(=O)Nc1cccc(C2=NOC3(C2)C[C@H](C(N)=O)N(C(=O)CC)C3)c1 (some centres unmarked) | 6.18% |
| Cc1cc(C)cc(N2CC(c3nc4ccccc4n3C)CC2=O)c1 (centres unmarked) | -10.8% |
| O=C(O)c1c(C(=O)O)c(-c2ccc(Br)cc2)n2c1CSC2 | 15% |
| Cc1ccc(S(=O)(=O)N(C)C)cc1[N+](=O)[O-] | -4.14% |
| CC(C)NC(=S)NNC(=O)C12CC3CC(CC(C3)C1)C2 | -8.78% |
| COc1ccc2cc(CN(Cc3cccnc3)Cc3nnnn3Cc3ccccc3)c(=O)[nH]c2c1 | -74.4% |
| COc1ccc(N2CCN(C(=O)COC(=O)c3ccc(-n4nc(C)cc4C)cc3)CC2)cc1 | -1.95% |
| Cc1cc(C)c(NC(=S)N(CCc2ccncc2)C(C)C)c(C)c1 | -8.82% |
| CCNC(=O)CCn1nc(-c2ccc(Cl)cc2)c2ccccc2c1=O | -29% |
| CN(C)c1cccc(N=C2C=C(N3CCOCC3)CC(C)(C)C2)c1 | -60.5% |
| CCn1ncc(S(=O)(=O)Nc2cccnc2)c1C | 5.02% |
| Cc1nc2ccccn2c1C(=O)N/N=C/c1ccccc1 | 11.6% |
| O=C(COc1ccc(Br)cc1)N1CCN(Cc2ccc3c(c2)OCO3)CC1 | -53.9% |
| COc1ccc(C=C(c2nc3ccccc3s2)c2nc3ccccc3s2)cc1O | 3.94% |
